Screening data: PubChem BioAssay, National Center for Advancing Translational Sciences (NCATS)
HEK cytotox – Cytotoxic Profiling in HEK 293 Cell Line of Diverse Libraries Using Quantitative High-Throughput Screening. HEK 293 viability, ATP luminescence (CellTiter-Glo), 48-72 h. Potency, µM (doses to about 115 µM), without a hit: at the top dose activity change, negative = cytotoxicity, most hits filed as inhibitors. hit rate 6.6% among 94,000; further: nearly all actives have a fitted effect of over 60% in size
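qHTS cytotoxicity; HEK 293, 250 cells/well; compound pinned; 48 or 72 hr, 37 degree Celsius, 5% CO2, 95% humidity; CellTiter-Glo, 10 min RT; luminescence (ATP).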
hNpr1 antagonist – Natriuretic polypeptide receptor (hNpr1) antagonism - Primary qHTS; hit rate 1.6% among 76,000; Atrial natriuretic peptide receptor 1 (Homo sapiens), P16066; HEK293 hNpr1 GloSensor cGMP, ANP-stimulated luminescence; AID 1347048, 2019; Potency, µM (series often up to 46.3 µM), inactives show at the highest dose activity change, negative = inhibition, most hits filed as inhibitors; calls by dose curve; further: nearly all actives have a fitted effect of over 60% in size
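HEK293 cells stably expressing human Npr1 and cGMP GloSensor pGS-40F, loaded 2 h with 2% GloSensor reagent, given compound 30 min at room temperature. Luminescence read before and 20 min after 0.1 nM hNppA.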
FLuc inh – Firefly luciferase inhibition profiling of diverse chemical library using quantitative high-throughput screening. Potency, µM (highest dose often 115 µM), usual class: inhibitors. hit rate 2.5% among 76,000. purified P. pyralis luciferase, luminescence, biochemical; further: nearly all actives have a fitted effect of over 65% in size
Target sequence (P08659 whole entry, looked up): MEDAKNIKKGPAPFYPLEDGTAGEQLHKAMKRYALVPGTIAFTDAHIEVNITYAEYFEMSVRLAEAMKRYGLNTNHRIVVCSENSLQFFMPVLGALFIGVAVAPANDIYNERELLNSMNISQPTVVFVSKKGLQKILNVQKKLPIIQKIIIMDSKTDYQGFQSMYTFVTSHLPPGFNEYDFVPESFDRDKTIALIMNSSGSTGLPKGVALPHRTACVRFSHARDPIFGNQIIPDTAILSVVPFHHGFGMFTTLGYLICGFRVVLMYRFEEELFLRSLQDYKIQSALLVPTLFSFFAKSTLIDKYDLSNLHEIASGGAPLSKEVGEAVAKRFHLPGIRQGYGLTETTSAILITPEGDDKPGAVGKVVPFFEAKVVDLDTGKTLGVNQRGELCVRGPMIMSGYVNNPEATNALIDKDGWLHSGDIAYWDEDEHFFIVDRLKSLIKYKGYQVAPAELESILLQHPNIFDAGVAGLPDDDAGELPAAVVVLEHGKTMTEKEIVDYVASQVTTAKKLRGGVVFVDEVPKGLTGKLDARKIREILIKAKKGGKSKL
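Biochemical qHTS: compound (6-point titration) added to 10uM D-luciferin plus 10uM ATP in Tris acetate pH 7.5 buffer with Mg, Tween-20 and BSA, then purified enzyme at 10nM; light output imaged.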
3T3 cytotox – Cytotoxic Profiling in NIH 3T3 Cell Line of Diverse Libraries Using Quantitative High-Throughput Screening; hit rate 4.3% among 94,000; NIH 3T3 viability, CellTiter-Glo ATP luminescence, 48-72 h; Potency, µM (highest dose often 96.7 µM), for inactives: at the highest dose activity change, negative = cytotoxicity, actives largely listed as inhibitors; further: nearly all actives have a fitted effect of over 55% in size
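Viability of NIH 3T3 cells after 48 or 72 hr compound treatment at 37 °C was assessed by CellTiter-Glo, with luminescence imaged following a 10 min room-temperature step.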
The depositor's hits bear a star; i = inactive; ? = inconclusive; nt = no result shown; ! = not active in a repeat; [ ] = remark or other dose. Only some compounds are listed: those with a hit (about 11% of all), similar ones and a draw of the others. Unless noted, the call rests on the fitted dose curve; in most records, active means well fitted curve in the direction sought with a large enough effect; inconclusive means small, poorly fitted or top-dose-only effect, or another doubt; inactive means no such curve, though single readings can be large; an effect the other way counts as inactive or inconclusive. On the % scale 0 is the no-effect control and ±100 the full control effect; potency means the concentration at half of the fitted maximal effect.

SMILES | HEK cytotox | hNpr1 antagonist | FLuc inh | 3T3 cytotox
COc1ccccc1C(=O)N1CCCn2nc(C)c(-c3ccccc3OCc3ccccc3)c21 | ? | -2% | i | ?
CN1CCC(NC(=O)Cc2c[nH]c3ncc(-c4ccccc4)cc23)CC1 | ? | -16%[70.6 µM] | i | ?
CC(C)(C)c1ccc(C(=O)Nc2ccc(C(O)[C@H]3COCC(=O)N3Cc3ccccn3)cc2)cc1 (stereo not given in full) | ? | -15% | 16µM* | ?
CCOCC1(C)COc2ccc(C(=O)Nc3cccc(Cl)c3)cc2N1 (stereo not given) | 63µM* | ? | 20µM* | 40µM*
O=C(NC1CCCCC1)N[C@H]1[C@H](O)[C@@H](N2CCN(c3ccccc3)CC2)[C@@H]2OC[C@H]1O2 | -4%[172 µM] | 6%[70.6 µM] | i | ?
O=C(CNC(=O)c1ccc(-c2cnc3ccccc3c2)cc1)NCCc1ccccc1 | -14% | nt | nt | -26%
CNC(=O)c1cc(C2CC2)nc2onc(C3CCN(C(=O)Cc4ccc(OC)cc4)C3)c12 (stereo not given) | 1% | nt | nt | -22%
COc1ccccc1C(=O)N1CCCn2nc(C)c(-c3ccccc3Oc3ccccc3)c21 | 100µM* | -3%[70.6 µM] | i | ?
CC(=O)c1ccc(NC(=O)c2cc3n(n2)CC(c2ccc(Br)cc2)OC3)cc1 (stereo not given) | ? | ? | i | -13%
CNC(=O)C1CCCN1c1nccc(Nc2ccccc2F)n1 (stereo not given) | i | nt | nt | 2%[138 µM]
COc1ccccc1Cn1c(-c2cccc(Cl)c2)nc(C)c(CCO)c1=O | ? | 0% | i | ?
Cc1ccccc1-c1[nH]nc2ncc(-c3ccsc3)nc12 | 32µM* | -13%[70.6 µM] | i | ?
COCCNC(=O)C[C@@H]1C[C@@H](C(C)C)[C@H](CNS(=O)(=O)c2ccccc2)C=C1C | -22%[172 µM] | -4%[70.6 µM] | i | 112µM*
Cc1cc(=O)n(CC(=O)N2CCN(c3ccc(F)cc3)CC2)c(-c2ccc(F)cc2)n1 | 11% | 4% | i | i
O=C1NC2(CCN(Cc3ccccc3C(F)(F)F)C2)Oc2ccccc21 (stereo not given) | -3% | 4% | i | -3%
COc1ccc(NC(=O)c2cc(-c3ccc[nH]3)n[nH]2)c(OC)c1 | ? | -17% | 20µM* | -25%
CCC(C)NC(=O)N1CC(Oc2cccc(-c3nc(C)no3)c2)C1 (stereo not given) | ? | -6% | i | -21%
O=C(Nc1ccccc1F)N1CCN(c2ccc3nnc(-c4ccccc4)n3n2)CC1 | -18% | nt | nt | ?
O=C(NCC1CC1)c1ccc2c(c1)OCCN(c1ccccc1)C2 | 11µM* | -4%[70.6 µM] | i | ?
CCOc1ccccc1C(=O)NC1CCN(c2cc(-c3ccc(Cl)cc3)[nH]n2)C1 (stereo not given) | 35µM* | -23% | i | ?
Cc1nn(C)c2nc(NCCCOC3CCCC3)sc12 | 32µM* | ? | 35µM* | ?
N#Cc1cccc(OCc2nc3c(n2Cc2ccccc2)C(=O)N(Cc2ccccc2F)CCN3)c1 | ? | -21% | i | 28µM*
O=C(c1ccccn1)N1CCOc2c(O)cc(-c3cccc(Cl)c3)cc2C1 | 45µM* | -24% | i | -26%
Cn1nc(C(=O)N2CCCN(c3cc(-c4ccc(Cl)cc4)[nH]n3)CC2)c2ccccc21 | 40µM* | -27% | i | ?
COCC(=O)NC[C@@H]1C=C(C)[C@H](Cc2nc3ccccc3n2C)C[C@H]1C(C)C | 56µM* | ? | i | 50µM*
SMILES | HEK cytotox | hNpr1 antagonist | FLuc inh | 3T3 cytotox
CCc1ccc(NC(=O)c2ccc3c(c2)N(CC)C2CCCCN2C3=O)cc1 (stereo not given) | 25µM* | -9% | ? | ?
COc1ccc(CN2CC(Oc3ccccc3C(=O)NCc3ccccc3)C2)c(OC)c1 | 50µM* | ? | i | ?
O=C1c2cnc(-c3cccc(C(F)(F)F)c3)nc2OCCN1Cc1ccccc1 | ? | -4%[70.6 µM] | ? | ?
Cc1cc(C)cc(N2CCN(c3cc(C4CC(O)C4)ncn3)CC2=O)c1 (stereo not given) | -19% | 2% | i | -20%
O=C(Nc1ccncn1)[C@@H]1C[C@@H](c2cccc(C(F)(F)F)c2)N(CC2CCOCC2)C1 | 79µM* | -7%[70.6 µM] | i | ?
COc1cccc(CN2C(=O)CCCCC2C(=O)NC2CCCCCC2)c1 (stereo not given) | -16% | -5% | i | -11%
CCOCCNC(=O)c1nc2cccnc2n(C2CC2)c1=O | i | nt | nt | -8%[138 µM]
COc1ccccc1-c1ccc2c(C(=O)NCc3ccc4c(c3)OCO4)nn(C)c2n1 | -29% | nt | nt | ?
COCC(=O)N[C@H]1CO[C@H]2[C@@H]1OC[C@@H]2Nc1nccc(-c2ccc(OC)cc2)n1 | -12%[172 µM] | -3%[70.6 µM] | i | -26%[174 µM]
Cc1ccccc1C(=O)N1CCCCC12Cc1ccccc1NC2=O (stereo not given) | 112µM*! | 15%[70.6 µM] | i | ?
CN(CC#N)C(=O)c1cc(-c2cccc(F)c2)nc2c1cnn2C | -21% | nt | nt | ?
Cc1ccsc1CN1CCCCC12Cc1ccccc1CNC2=O (stereo not given) | 32µM* | nt | nt | ?
CCc1nc(NC(c2ccccc2)c2ccco2)c2cnn(C)c2n1 (stereo not given) | 40µM* | -4% | i | ?
COCCN1C[C@H]2COc3ccccc3[C@H]2N(C(=O)CC(C)(C)C)CCC1=O | ? | nt | nt | -20%
O=C([C@H]1CCCN1C(=O)Nc1ccccc1)N1CCCC(c2nc3ccncc3[nH]2)C1 (stereo not given in full) | -4% | nt | nt | -17%
COc1ccccc1NC(=O)c1cc2c(N3CCSCC3)nc(C)cn2n1 | 50µM* | 2% | i | -10%
COc1ccccc1-c1cccc(CN2CCC(NC(=O)Cc3ccc(C(F)(F)F)cc3)CC2)c1 | 11µM* | nt | nt | 11µM*
Cc1ccccc1C(=O)N1CCC(C(=O)N2CCC(N3CCOC3=O)CC2)CC1 | -5% | nt | nt | -16%
CCCc1nnc(C[C@@H]2C[C@@H](C(C)C)[C@H](CNCc3cccnc3)C=C2C)o1 | ? | -12%[70.6 µM] | i | -24%[138 µM]
O=C(c1ccc(-c2ccc(N3CCCCCC3)nc2)cc1)N1CCCC1 | 28µM* | ? | ? | 32µM*
CCOC(=O)[C@@H]1[C@@H](OC)C(=O)N(C)C12CCN(C(=O)OCc1ccccc1)CC2 | -22% | nt | nt | ?
